Source: PubChem BioAssay (Milwaukee Institute for Drug Discovery)
NS3h inh CB: HCV NS3 helicase inhibitors, primary screen, biochemical, fluorescence polarization, ChemBridge library; AID 687043, 2013; 1.6% of 16,000 active; inhibition, % at 100 µM; NS3h Cy5-dT15 DNA binding;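 active = inhibition above the average over every tested compound plus 3 SD, cut at about 40% in these data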
Cy5 interf NS3h: Cy5 fluorescence quenchers or enhancers, artefact control for HCV NS3 helicase inhibitor project, biochemical, ChemBridge library, Cy5 readout. Cy5-dT15 DNA with NS3h, fluorescence interference; actives lie on both sides; signal over control mean, under 1 quenches. fluorescence interference ratio at 100 µM. 6% of 16,000 active;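 active = compound fluorescence over control fluorescence at most 0.8, a quencher, or at least a set upper limit, an enhancer; inactive = ratio between 0.8 and the set upper limit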
HCV NS3h conf: HCV NS3 helicase inhibitors, retest, confirmation, biochemical, fluorescence polarization, ChemBridge library | inhibition, % at 100 µM | shares compounds with NS3h inh CB | NS3h binding to Cy5-dT15 DNA | AID 720485, 2013 | 20% of 240 active;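 active = percent inhibition of 50% or more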
SSB FP counter: E. coli SSB-DNA binding inhibitors, counter-screen for HCV NS3 helicase inhibitor project, biochemical, fluorescence polarization, selected ChemBridge compounds; shares compounds with NS3h inh CB; E. coli SSB binding Cy5-dT15; 40% of 240 active; inhibition, % at 100 µM;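 active = inhibition of at least 50%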;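 also: displacers lower Cy5 polarization so higher inhibition means more SSB displaced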
Target sequence (P0AGE0 whole entry, looked up): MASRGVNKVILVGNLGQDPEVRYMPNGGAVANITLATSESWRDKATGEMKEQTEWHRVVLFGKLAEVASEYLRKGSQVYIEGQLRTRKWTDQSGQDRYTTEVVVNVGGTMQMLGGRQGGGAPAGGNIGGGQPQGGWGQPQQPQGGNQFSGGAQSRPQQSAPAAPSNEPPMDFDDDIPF
Cy5 SSB fluor CB: Cy5 fluorescence interference with SSB-bound oligo, artefact control for HCV NS3 helicase inhibitor project, biochemical, E. coli SSB, selected ChemBridge compounds; shares compounds with NS3h inh CB; Cy5-dT15/E. coli SSB fluorescence interference; actives lie on both sides; fluorescence interference ratio at 100 µM; 8% of 240 active; AID 720487, 2013;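 active = fluorescence interference ratio at or above 1.2, signal boosting, or at or below 0.8, signal quenching; inactive = ratio between 0.8 and 1.2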;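 also: ratio of compound well signal to mean negative control signal so 1 means no effect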
Cy5 interf conf: Cy5-DNA-NS3h complex fluorescence interference, confirmation, artefact control for HCV NS3 helicase inhibitor project, biochemical, ChemBridge library; shares compounds with NS3h inh CB; Cy5-dT15 DNA/NS3h fluorescence interference counterscreen; fluorescence interference ratio at 100 µM, hits read low; 44% of 240 active; AID 720489, 2013;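 active = fluorescence interference ratio at or below 0.8 quencher or at or above a set limitenhancer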;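 also: ratio of compound fluorescence to mean of negative controls so 1 means no interference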
* hit, by the source's call. Sampled rows, rich in hits. Any-hit rate of the full collection: about 6.9%.

How did Cc1ccc(/C(N)=N\OC(=O)c2cccc(C)c2)cc1 do in these assays?
NS3h inh CB: 20; Cy5 interf NS3h: 0.93

What do the screens show for `O=C(CSc1nnc(-c2ccco2)n1-c1ccccc1)Nc1ccccc1[N+](=O)[O-]`?
NS3h inh CB: 4; Cy5 interf NS3h: 0.98

Results for CN(C)c1ccc(NS(=O)(=O)c2ccc(F)cc2)cc1 ?
NS3h inh CB: 7; Cy5 interf NS3h: 0.97

What do the screens show for `N#Cc1c(N)c(C#N)c(-c2ccco2)c2c1CCCC2`?
NS3h inh CB: 32; Cy5 interf NS3h: 0.96; HCV NS3h conf: 17; SSB FP counter: 21; Cy5 SSB fluor CB: 0.98; Cy5 interf conf: 0.92

Results for COc1cc(/C=C2\SC(=S)N(C)C2=O)ccc1OC(=O)c1cccc(C)c1 ?
NS3h inh CB: 14; Cy5 interf NS3h: 1

Results for COc1cc(OC)cc(C(=O)N2CCN(C3CCC(c4ccccc4)CC3)CC2)c1 (stereo not given) ?
NS3h inh CB: 13; Cy5 interf NS3h: 0.82

Results for O=C1NC(=Nc2ccc(F)cc2)S/C1=C/c1ccccc1F ?
NS3h inh CB: 112*; Cy5 interf NS3h: 1.7*; HCV NS3h conf: 4; SSB FP counter: 13; Cy5 SSB fluor CB: 0.98; Cy5 interf conf: 0.99

Results for O=C1N=c2ccc([N+](=O)[O-])cc2=C1c1sc(=S)n(Cc2ccco2)c1O ?
NS3h inh CB: 9; Cy5 interf NS3h: 1.1

What do the screens show for `COc1ccc(OC)c(/C=C/C(=O)Oc2cc(C)cc(C)c2)c1`?
NS3h inh CB: 8; Cy5 interf NS3h: 0.98

Results for COC(=O)c1cc(NC(=O)COc2cc(C)c(Cl)c(C)c2)cc(C(=O)OC)c1 ?
NS3h inh CB: 2; Cy5 interf NS3h: 1.1

How did C=CCOc1ccc(/C=C2\SC(=S)N(c3ccc([N+](=O)[O-])cc3)C2=O)cc1OC do in these assays?
NS3h inh CB: 4; Cy5 interf NS3h: 1

Results for O=C(/C=C/c1ccc(-c2ccccc2Cl)o1)c1cccs1 ?
NS3h inh CB: 12; Cy5 interf NS3h: 1.1

What do the screens show for `NS(=O)(=O)c1ccc(NC(=S)NC(=O)c2ccccc2)cc1`?
NS3h inh CB: 50*; Cy5 interf NS3h: 1; HCV NS3h conf: 37; SSB FP counter: 83*; Cy5 SSB fluor CB: 1; Cy5 interf conf: 1

What do the screens show for `COc1ccc(N2C(=O)NC(=O)/C(=C\c3cc(Br)c(OC)cc3OC)C2=O)cc1`?
NS3h inh CB: 4; Cy5 interf NS3h: 1

Results for CCOC(=O)COc1ccc(/C=C2/C(=O)NN(c3ccc(I)cc3)C2=O)cc1OC ?
NS3h inh CB: 3; Cy5 interf NS3h: 0.88

What do the screens show for `CN1C(=O)/C(=C/c2ccc(-c3ccc(C(=O)O)cc3)o2)SC1=S`?
NS3h inh CB: 76*; Cy5 interf NS3h: 1.2*; HCV NS3h conf: 11; SSB FP counter: 34; Cy5 SSB fluor CB: 0.92; Cy5 interf conf: 0.99

What do the screens show for `O=C(Nc1cccc(O)c1)/C(=C/c1cccc([N+](=O)[O-])c1)NC(=O)c1ccccc1`?
NS3h inh CB: 10; Cy5 interf NS3h: 0.89

How did Cc1ccc(OCc2nc(-c3ccc(Cl)cc3)no2)c(Br)c1 do in these assays?
NS3h inh CB: 7; Cy5 interf NS3h: 1.1

What do the screens show for `CN1C(=O)/C(=C/c2ccccc2F)SC1=S`?
NS3h inh CB: 10; Cy5 interf NS3h: 0.97

How did Clc1ccc(/C=N\n2cnnc2)cc1 do in these assays?
NS3h inh CB: 1; Cy5 interf NS3h: 1.1

How did O=S(=O)(NC1CCCCCC1)c1cc(Cl)ccc1Cl do in these assays?
NS3h inh CB: 7; Cy5 interf NS3h: 0.92

What do the screens show for `COc1cccc(/C=C2/C(=O)ON=C2c2ccccc2)c1OC`?
NS3h inh CB: 3; Cy5 interf NS3h: 0.83

Results for COc1ccccc1NC(=O)c1c(NC(=O)C(Cl)(Cl)Cl)sc2c1CCC2 ?
NS3h inh CB: 5; Cy5 interf NS3h: 0.96

How did O=C1C(Cl)=C(N2CCN(c3ccccc3)CC2)C(=O)N1c1ccccc1 do in these assays?
NS3h inh CB: 7; Cy5 interf NS3h: 0.97

Results for O=C(CSc1nc2ccccc2s1)Nc1nc2ccccc2s1 ?
NS3h inh CB: 8; Cy5 interf NS3h: 0.97

How did Cc1ccc2oc(Nc3nc(C)cc(=O)[nH]3)nc2c1 do in these assays?
NS3h inh CB: 8; Cy5 interf NS3h: 1

What do the screens show for `Cc1ccc(S(=O)(=O)Nc2cc(Cl)c(O)c(Cl)c2)cc1`?
NS3h inh CB: -4; Cy5 interf NS3h: 0.99

Results for O=C(O)CN1C(=O)/C(=C/c2ccc(OC(=O)c3ccccc3I)cc2)SC1=S ?
NS3h inh CB: 62*; Cy5 interf NS3h: 1; HCV NS3h conf: 31; SSB FP counter: 26; Cy5 SSB fluor CB: 0.93; Cy5 interf conf: 0.76*

How did COc1cccc(OCCOc2c(Cl)cc(/C=C3/SC(=S)NC3=O)cc2OC)c1 do in these assays?
NS3h inh CB: 70*; Cy5 interf NS3h: 0.97; HCV NS3h conf: 45; SSB FP counter: 47; Cy5 SSB fluor CB: 0.97; Cy5 interf conf: 0.79*

How did COc1ccc(NC(=O)CN(c2cccc(Br)c2)S(=O)(=O)c2ccccc2)cc1 do in these assays?
NS3h inh CB: 10; Cy5 interf NS3h: 1

Results for COc1ccc(-c2cc(-c3ccccc3)n[nH]2)c(O)c1 ?
NS3h inh CB: 43*; Cy5 interf NS3h: 1.3*; HCV NS3h conf: 7; SSB FP counter: 11; Cy5 SSB fluor CB: 0.93; Cy5 interf conf: 0.73*

What do the screens show for `O=C(Nc1cccc(Oc2ccc(C(=O)O)c(C(=O)O)c2)c1)c1ccc(-c2ccccc2)cc1`?
NS3h inh CB: 52*; Cy5 interf NS3h: 1.1; HCV NS3h conf: 16; SSB FP counter: 19; Cy5 SSB fluor CB: 0.9; Cy5 interf conf: 0.74*

What do the screens show for `O=C1NC(=S)N/C1=C/c1ccc(OCc2cccc(C(=O)O)c2)cc1`?
NS3h inh CB: 62*; Cy5 interf NS3h: 1.1; HCV NS3h conf: 20; SSB FP counter: 28; Cy5 SSB fluor CB: 0.99; Cy5 interf conf: 0.77*

How did CN1C(=O)NC(=O)/C(=C\c2ccc(Cl)cc2Cl)C1=O do in these assays?
NS3h inh CB: 74*; Cy5 interf NS3h: 0.94; HCV NS3h conf: 12; SSB FP counter: 9; Cy5 SSB fluor CB: 1; Cy5 interf conf: 1

Results for CN1C(=O)C(=Cc2ccc(OCc3cccc(C(=O)O)c3)cc2)C(=O)N(C)C1=O ?
NS3h inh CB: 6; Cy5 interf NS3h: 1
